Compound activity from PubChem BioAssay.
HRas wt GTP – human HRas wildtype GTP binding, change in either direction; AID 759; hit rate 0.14% among 190,000; GTP binding activity, % at 10 µM; GST-Ras wt beads, Bodipy-FL-GTP binding, flow cytometry; actives lie on both sides;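 active = GTP binding activity at least 20% away from the 100% baseline, either lowered as inhibitor or raised as activator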
Target sequence (P01112 whole entry, looked up): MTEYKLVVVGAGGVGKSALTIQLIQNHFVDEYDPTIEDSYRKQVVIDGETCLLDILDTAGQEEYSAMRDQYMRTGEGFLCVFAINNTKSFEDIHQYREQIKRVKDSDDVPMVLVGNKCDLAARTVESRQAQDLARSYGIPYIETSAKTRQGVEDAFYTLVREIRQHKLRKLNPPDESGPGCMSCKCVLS
Rab2A wt mod – changes GTP binding to wildtype dog Rab2A, up or down; P61105; GST-Rab2 wt beads, Bodipy-GTP binding, flow cytometry; GTP binding activity, % at 10 µM; hit rate 0.19% among 190,000;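 active = GTP binding activity at least 20 points away from 100%, either lowered or raised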
Rac1 act GTP bind – human Rac1 activated mutant GTP binding change | hit rate 0.11% among 190,000 | GST-Rac1 activated beads, fluorescent GTP binding, flow cytometry; actives lie on both sides; 100% means binding = to untreated wells | P63000 | percent activity (GTP binding), % at 10 µM;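 active = GTP binding at least 20 percentage points away from the 100% baseline, in either direction, so actives lie on both sides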
Rac1 wt GTP bind – human Rac1 wildtype GTP binding, inhibitors and activators; P63000; GST-Rac1 beads, fluorescent GTP binding, flow cytometry; actives lie on both sides; 0 = cold GTP competed, 100 = untreated; GTP binding activity (% of control), % at 10 µM; hit rate 0.27% among 190,000; AID 757;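 active = GTP binding activity at least 20 points away from the 100% control level, either lower or higher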
Rab7 wt GTP bind – dog Rab7 wildtype GTP binding, inhibitors and activators; GST-Rab7 beads, fluorescent GTP binding, flow cytometry; actives lie on both sides; untreated = 100%, excess cold GTP = 0%; GTP binding activity (percent of control), % at 10 µM; hit rate 0.055% among 190,000; AID 758;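 active = fluorescent GTP binding to Rab7 beads changed by at least 20 points from the 100% baseline, either direction, mostly lower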;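 also: median green fluorescence of bound Bodipy-FL-GTP per Rab7 bead population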
Cdc42 wt – modulators (inhibitors or activators) of GTP binding to human Cdc42 wildtype; P60953; GST-Cdc42 beads, Bodipy-GTP binding, flow cytometry; actives lie on both sides; percent activity (GTP binding), % at 10 µM; hit rate 0.2% among 190,000; AID 761;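 active = percent activity GTP binding at least 20 points away from the 100% baseline, either down as inhibitor or up as activator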;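 also: median bead fluorescence of bound Bodipy-FL-GTP at 100 nM; below 100% means less GTP binding so inhibitor and above means activator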
Target sequence (P60953 whole entry, looked up): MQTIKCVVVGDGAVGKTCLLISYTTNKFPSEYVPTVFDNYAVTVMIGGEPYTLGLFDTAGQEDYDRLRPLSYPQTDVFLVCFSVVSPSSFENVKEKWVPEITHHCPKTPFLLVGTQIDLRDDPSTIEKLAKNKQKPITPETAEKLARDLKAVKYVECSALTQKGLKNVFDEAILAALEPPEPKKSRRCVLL
Each line names hits and unclear results; the compound was inactive in the other large screens; [ ] = remark or other dose. Compounds with a hit are over-represented: about 0.38% of the library has one in this group of screens.

COc1ccccc1C(=O)N/C(=C/c1ccc(Br)cc1)C(=O)N1CCCC1	none
COc1ccc(/C=N/NC(=O)c2cccc([N+](=O)[O-])c2)cc1OC	none
O=[N+]([O-])c1cc(Cc2ccccc2)cc(C=Nc2ccc(N3CCOCC3)cc2)c1O	HRas wt GTP 77, Rab2A wt mod 64, Rac1 act GTP bind 62, Rac1 wt GTP bind 75, Rab7 wt GTP bind 71, Cdc42 wt 78
O=C(NCCc1c[nH]c2ccccc12)c1cccc(S(=O)(=O)Nc2ccccc2Cl)c1	Rab2A wt mod 79
COC(=O)COc1ccc(/C=N/NC(=O)c2ccc(N(Cc3ccccc3)S(C)(=O)=O)cc2)cc1	Rab2A wt mod 76, Rac1 wt GTP bind 76
O=C(COc1ncnc2cc([N+](=O)[O-])ccc12)NCCc1ccc(Cl)cc1	Rac1 wt GTP bind 77
CCOc1ccc(OCCOCCNCCOC)cc1	none
CN1CCS/C1=C/C=C1/SC(=S)N(Cc2ccccc2)C1=O	none
Cc1cccc(NC(=O)CSc2nc3c([nH]c4ccccc43)c(=O)n2C)c1	none
CC1=NC(=O)C(N=Nc2ccccc2)N1c1ccccc1 (centres undefined)	none
O=C(N=Nc1c(O)[nH]c2ccc([N+](=O)[O-])cc12)c1cc(-c2ccccc2Cl)nc2ccccc12	none
Cc1cccc(N2CN(Cc3ccco3)CNC2=S)c1	none
COC(=O)CSc1nc2cc(Cl)ccc2c(=O)n1C1CCCC1	Cdc42 wt 79
COC(=O)c1cc(C(=O)NCc2ccccc2)c(=O)[nH]c1C	none
O=C(CNC(=O)Cc1ccccc1)N=Nc1c(O)n(Cc2ccc3c(c2)OCO3)c2ccccc12	Rab2A wt mod 78, Rac1 wt GTP bind 78
Cn1cnnc1SCC(=O)c1ccc(O)c(O)c1	none
Cc1ccc(-c2noc(-c3ccoc3C)n2)cc1	none
CCOC(=O)C1=NN(C(=O)c2ccc(OC)cc2)C(O)(c2ccc(Cl)cc2)C1 (centres undefined)	none
CCc1ccc(NS(=O)(=O)c2ccc3[nH]cc(C(=O)N4CCc5ccccc54)c(=O)c3c2)cc1	Cdc42 wt 70
O=C(Cc1ccc(Nc2nc(=S)[nH]c3ccccc23)cc1)NC1CCCCC1	HRas wt GTP 68, Rab2A wt mod 66, Rac1 act GTP bind 76, Rac1 wt GTP bind 57, Cdc42 wt 65
CCOC(=O)c1c(C)[nH]c(C)c1C(=O)COc1ncnc2cc([N+](=O)[O-])ccc12	HRas wt GTP 70, Rab2A wt mod 63, Rac1 wt GTP bind 63, Rab7 wt GTP bind 74, Cdc42 wt 64
Cc1ccsc1/C=N/NC(=O)c1ccc(-n2cccc2)cc1	none
C(=N\N(Cc1ccccc1)c1ccccc1)/c1cccnc1	none
COc1ccccc1NC(=O)CN(Cc1ccco1)C(=O)c1cc2ccccc2o1	none
C=CCn1c(SCC(=O)NC2CCCc3ccccc32)nnc1-c1ccncc1 (centres undefined)	none
CCN1C(c2ccccc2)=C(c2ccccc2)S/C1=C/C=C1\SC(=S)N(C)C1=O	HRas wt GTP 66, Rab2A wt mod 71, Rac1 act GTP bind 69, Rac1 wt GTP bind 71, Rab7 wt GTP bind 72, Cdc42 wt 67
CCOc1ccc(-n2c(C)nc3cc(C(=O)NCc4ccc5c(c4)OCO5)ccc32)cc1	Rab2A wt mod 71, Rac1 act GTP bind 79, Rac1 wt GTP bind 77, Cdc42 wt 77
COc1ccc2c(c1)C=C(C(=O)OCc1cccnc1)CO2	none
CCC(C)(NC(=O)c1ccccn1)C(=O)NC1CCCC1 (centres undefined)	none
O=c1c2ccccc2nc2c3ccccc3cnn12	HRas wt GTP 77, Rab2A wt mod 77, Rac1 wt GTP bind 65, Cdc42 wt 78
Cc1ccc(-c2cccc(CN3CCN(C4CCN(C(C)C)CC4)C(CCO)C3)c2)o1 (centres undefined)	none
O=C(Cn1c(-c2cscn2)nc2ccccc21)Nc1cc(F)ccc1F	Rac1 wt GTP bind 121[activator]
Cc1ccc(-n2[nH]c(C)c(C=Nc3ccc(Br)cn3)c2=O)cc1	none
COc1ccc(C(=O)Nc2cc(Cl)ccc2OC(=O)c2ccc(OC)cc2)cc1	none
COC(=O)[C@@H](NC(=O)O[C@@H]1C(=O)c2ccc(OC)cc2O[C@H]1c1cccc(C(F)(F)F)c1)C(C)C	none
Cc1cc(N/N=C/c2ccc(O)cc2O)nc(-c2ccccc2O)n1	HRas wt GTP 79, Rab2A wt mod 77, Rac1 wt GTP bind 71
O=C(NNc1nc2c(F)cccc2s1)c1cc(=O)c2ccccc2o1	Rac1 act GTP bind 76
O=C(N/N=C/c1ccccc1)c1ccc(OCc2ccccc2)cc1	none
CCOC(=O)c1cc(C(=O)OCC)c(=O)[nH]c1N1CCCC1	HRas wt GTP 57, Rab2A wt mod 54, Rac1 act GTP bind 50, Rac1 wt GTP bind 51, Rab7 wt GTP bind 24, Cdc42 wt 56
COc1ccc(C(=O)Nc2cc(Cl)ccc2C(=O)O)cc1	Rac1 act GTP bind 77, Cdc42 wt 78
Cc1cccc(Cc2c(C)nc3nc(SCC(=O)O)nn3c2C)c1	HRas wt GTP 78, Rab2A wt mod 74, Rac1 act GTP bind 68, Rac1 wt GTP bind 72, Cdc42 wt 66
CN(CCCN1CCCCC1)C(=O)CCc1nnc(C2CCCCC2)o1	none
COc1ccc(C(=O)c2c(O)cc(-c3ccc(OC)cc3)oc2=O)cc1	Rac1 wt GTP bind 137[activator], Rab7 wt GTP bind 125[activator]
O=[N+]([O-])c1cc(-c2ncccn2)c([N+](=O)[O-])s1	Rac1 act GTP bind 76
CC(=O)Nc1ccnc(-c2cccnc2)n1	none
COc1cc(CCNc2ccc3nnc(-c4ccccc4)n3n2)cc(OC)c1OC	HRas wt GTP 71, Rab2A wt mod 74, Rac1 wt GTP bind 73, Cdc42 wt 73
CC1(C)CC2CC(C)(CN2C(=O)c2cccs2)C1 (centres undefined)	Rac1 wt GTP bind 157[activator], Cdc42 wt 133[activator]
O=c1c2ccccc2nc2c3ccccc3c(NCc3ccco3)nn12	HRas wt GTP 68, Rab2A wt mod 66, Rac1 wt GTP bind 77, Cdc42 wt 67
CS(=O)(=O)N1CCN(c2ccc(Cl)cc2[N+](=O)[O-])CC1	none
CCN1/C(=C\C=C2\C(=O)N(C)C(=S)N2C)Sc2ccccc21	none
COc1cc(CN(C2CCCCC2)S(=O)(=O)c2ccc(S(=O)(=O)N(C)C3CCCCC3)cc2)cc(OC)c1OC	none
COc1cc(/C=N/Nc2ccc(S(N)(=O)=O)cc2)cc(OC)c1OC	Rac1 wt GTP bind 79
COc1ccc(-c2cc(=O)c3c(O)c(OC)c(O)cc3o2)cc1	none
CC1CCC2(CC1)NC(=O)N(CC(=O)N1CCN(S(=O)(=O)c3ccccc3)CC1)C2=O (centres undefined)	none
O=C(Nn1c(O)c(C=C2N=c3ccccc3=N2)sc1=S)c1ccc(Cl)cc1	none
